The record followed here is PubChem BioAssay AID2061317 (National Center for Advancing Translational Sciences (NCATS), 2025).

The structures appear in SMILES notation. Records with an inconclusive call do not appear. Activity calls are given as the source filed them. The call rests on the fitted dose curve; in most records, active means well fitted inhibition curve with a large enough effect; inconclusive means small, poorly fitted or top-dose-only effect; inactive means flat fitted curve, though single readings scatter.

The assay can be described thus: Identification of antibody-drug conjugate (ADC) payloads which are substrates of ATP-binding cassette drug efflux transporters: ABCB1-HEK293-MDR-19 cell line with tariquidar. As to conditions: HEK293 ABCB1 (MDR-19) + tariquidar, CellTiter-Glo viability, 48 h. From the text:
Antibody-drug conjugates (ADCs) feature an antibody recognizing a specific protein joined to a potent toxic payload. Numerous antibody-drug conjugates have received FDA approval; however, clinical resistance arises. Resistance mechanisms include decreased expression or mutation of the antibody target, impaired payload release, or increased expression of ATP-binding cassette (ABC) efflux transporters associated with multidrug resistance. We therefore sought to characterize the interaction of ABC multidrug transporters with ADC payloads. We performed a high-throughput screen with 27 common ADC payloads using cells lines expressing ABC transporters P-glycoprotein (P-gp, encoded by ABCB1) or ABCG2 (encoded by ABCG2). Confirmatory assays were also performed using cells transfected to express P-gp, ABCG2, or MRP1 (encoded by ABCC1). Several commonly used ADC payloads were substrates of P-gp, including calicheamicin gamma1, monomethyl auristatin E, DM1, and DM4. All the pyrrolobenzodiazepines tested - SJG136, SGD-1882, SG2057, and SG3199 - were substrates of P-gp, ABCG2, and MRP1. […] These findings highlight the risk of transporter-mediated resistance with certain ADC payloads and underscore the importance of selecting payloads that evade ABC transporter recognition in future ADC development.
HEK-293 cells were transfected with empty vector (pcDNA) or vector containing the human ABCB1 (MDR-19), ABCG2 (R-5), or ABCC1 gene (MRP1) and were maintained in EMEM with 2 mg/mL G418 added to maintain transporter expression. The HeLa derivative KB-3-1 and the P-gp overexpressing KB-8-5-11 subline were maintained in DMEM; KB-8-5-11 additionally received 100 ng/mL colchicine. H460 parental cells were obtained from the Division of Cancer Treatment and Diagnosis Tumor Repository, National Cancer Institute at Frederick, MD and were cultured in RPMI. The ABCG2 expressing subline H460 MX20 was generated by selecting H460 cells in 20 nM mitoxantrone. Media in all cases was supplemented with 10% FBS and 1% penicillin-streptomycin. We explored 27 common ADC payloads, in two orthogonal, paired cell line sets-a drug selected and transfected set for each transporter--to identify substrates of the ABC transporters P-gp and ABCG2. Compounds were sourced from Levena Biopharma (San Diego, CA), Selleck Chem (Houston, TX), ChemieTek (Indianapolis, IN), or Microsource Discovery Systems (Gaylordsville, CT). Screening was performed as previously described. Briefly, cells were plated at a density of 500 cells/well in 1536 well plates with compounds added using a 1536-head pin tool (Kalypsys, San Diego CA). Cells were incubated with cytotoxic drugs and processed with CellTiter Glo reagent (Promega, Madison, WI) to determine viability after 48 hours. P-gp substrates were identified by comparing compound activity between paired sets of low-expressing (sensitive) and over-expressing (resistant) cell lines.
A general note: Cellular ATP, detected with luciferase, serves as a proxy for viable cell number.
Consider `COc1cccc2c1C(=O)c1c(O)c3c(c(O)c1C2=O)C[C@@](O)(C(=O)CO)CC3OC1CC(N2CCOC(OC)C2)C(O)C(C)O1` (some centres not stated), for which the Potency is 1.3 nM (active). Regarding `CC[C@H](C)[C@@H]([C@@H](CC(=O)N1CCC[C@H]1[C@H](OC)[C@@H](C)C(=O)N[C@H](C)[C@@H](O)c1ccccc1)OC)N(C)C(=O)[C@@H](NC(=O)[C@H](C(C)C)N(C)C)C(C)C`, the Potency is 1.3 nM (active).

As to `CC[C@@]1(O)C(=O)OCc2c1cc1n(c2=O)Cc2cc3ccccc3nc2-1`, the Potency was 13.3 nM (active).

Regarding `COc1cc2cc(C(=O)N3C[C@@H](CCl)c4c3cc(O)c3ccccc43)[nH]c2c(OC)c1OC`, the Potency is 1.7 nM (active).

As to `COc1cc2cc(c1Cl)N(C)C(=O)C[C@H](OC(=O)[C@H](C)N(C)C(=O)CCC(C)(C)S)[C@]1(C)OC1[C@H](C)C1C[C@@](O)(NC(=O)O1)[C@H](OC)/C=C/C=C(\C)C2` (some centres not stated), the Potency was 1.2 nM (active). With `CC[C@H](C)[C@H](NC(=O)[C@H]1CCCCN1C)C(=O)N(C)[C@H](C[C@@H](OC(C)=O)c1nc(C(=O)N[C@@H](Cc2ccccc2)C[C@H](C)C(=O)O)cs1)C(C)C`, the Potency is 3.3 nM (active). Take `COc1cc2cc(c1Cl)N(C)C(=O)C[C@H](OC(=O)C(C)C)[C@]1(C)O[C@H]1[C@H](C)[C@@H]1C[C@@](O)(NC(=O)O1)[C@H](OC)C=CC=C(C)C2`: the Potency was 0.3 nM (active).
